From PubChem BioAssay (NCI)
The panel holds about 83,000 compounds, 20% with a hit somewhere; the sample as a whole holds those more often.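 Treatment: one concentration, 48 hours, 96-well format. Scoring: percent growth, with anything below 10 considered active.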 Unmarked numbers belong to inactive results. Calls of active or inactive are those of the source.

Legend:
Test in all cases: NCI-60 one-dose screen, 48 h (100 = growth as untreated, 0 = no growth, -100 = all killed)
SK-MEL-2 melanoma = details: 10 µM unless noted
EKVX NSCLC = details: 10 µM unless noted
SN12C renal = details: 10 µM unless noted
UO-31 renal = details: 10 µM unless noted
TK-10 renal = details: 10 µM unless noted
CAKI-1 renal = details: 10 µM unless noted
A498 renal = details: 10 µM unless noted
CCRF-CEM leukemia = details: 10 µM unless noted
MOLT-4 leukemia = details: 10 µM unless noted
SR leukemia = details: 10 µM unless noted
RPMI-8226 leukemia = details: 10 µM unless noted
OVCAR-8 ovarian = details: 10 µM unless noted
OVCAR-5 ovarian = details: 10 µM unless noted
OVCAR-4 ovarian = details: 10 µM
SK-OV-3 ovarian = details: 10 µM unless noted
IGROV1 ovarian = details: 10 µM unless noted
HS 578T breast = details: 10 µM unless noted
NCI/ADR-RES ovarian = details: 10 µM unless noted
OVCAR-3 ovarian = details: 10 µM unless noted
ACHN renal = details: 10 µM unless noted

| Structure (SMILES) | growth (SK-MEL-2 melanoma) | growth (EKVX NSCLC) | growth (SN12C renal) | growth (UO-31 renal) | growth (TK-10 renal) | growth (CAKI-1 renal) | growth (A498 renal) | growth (CCRF-CEM leukemia) | growth (MOLT-4 leukemia) | growth (SR leukemia) | growth (RPMI-8226 leukemia) | growth (OVCAR-8 ovarian) | growth (OVCAR-5 ovarian) | growth (OVCAR-4 ovarian) | growth (SK-OV-3 ovarian) | growth (IGROV1 ovarian) | growth (HS 578T breast) | growth (NCI/ADR-RES ovarian) | growth (OVCAR-3 ovarian) | growth (ACHN renal) |
| --- | --- | --- | --- | --- | --- | --- | --- | --- | --- | --- | --- | --- | --- | --- | --- | --- | --- | --- | --- | --- |
| NC(=S)Cc1ccccc1 | 103% | 97.9% | 94.7% | 84.4% | 94.3% | 89.1% | 73.6% | 105% | 103% | 97.9% | 99.2% | 103% | 100% | 97% | 103% | 107% | 102% | 105% |  |  |
| C[C@]12CCc3c(ccc4cc(O)ccc34)[C@@H]1CC[C@H]2O | 101% | 56.9% | 87.6% | 87.2% | 102% | 87.8% | 85% | 90.4% | 95.1% | 74.3% |  | 103% | 107% | 96.1% | 121% | 110% | 29.8% | 101% | 94.9% |  |
| Nc1cc(C(=O)O)[nH]c(=S)n1 | 98.9% | 92.6% | 99.7% | 87.5% | 93.4% |  | 101% |  |  | 94.2% | 95% | 101% | 96.1% | 105% | 115% | 95.4% | 98.1% | 100% |  | 103% |
| CC1(C)CC[C@]2(C(=O)O)CC[C@]3(C)C(=CC[C@@H]4[C@@]5(C)C/C(=C/c6cccnc6)[C@H](O)C(C)(C)[C@@H]5CC[C@]43C)[C@@H]2C1 | -29.9% [100 µM] (active) | 0.843% [100 µM] (active) | 6.59% [100 µM] (active) | -57.6% [100 µM] (active) | 1.87% [100 µM] (active) |  | 23.9% [100 µM] | 1.37% [100 µM] (active) |  | 37.3% [100 µM] | -12% [100 µM] (active) | 13.2% [100 µM] | -2.1% [100 µM] (active) |  | 1.32% [100 µM] (active) | 2.18% [100 µM] (active) | 3% [100 µM] (active) | 3.8% [100 µM] (active) | -14.6% [100 µM] (active) | 2.77% [100 µM] (active) |
| C[C@H]1[C@H](C)CC[C@]2(COC(=O)CCC(=O)O)CC[C@]3(C)C(=CC[C@@H]4[C@@]5(C)CCCNC(C)(C)[C@@H]5CC[C@]43C)[C@H]12 | 55.6% [100 µM] | 71.5% [100 µM] | 65% [100 µM] | 65.4% [100 µM] | 81.3% [100 µM] | 54.1% [100 µM] | 70.3% [100 µM] | 73.5% [100 µM] | 46% [100 µM] | 80.4% [100 µM] | 59.7% [100 µM] | 69.8% [100 µM] | 88.5% [100 µM] |  | 65.2% [100 µM] | 54.9% [100 µM] | 41.8% [100 µM] | 71.8% [100 µM] | 75.4% [100 µM] |  |
| C=C(C)[C@@H]1CC[C@]2(C(=O)NCCCN)CC[C@]3(C)[C@H](CC[C@@H]4[C@@]5(C)CC[C@H](O)C(C)(C)[C@@H]5CC[C@]43C)[C@@H]12 | -24.2% [100 µM] (active) | -15.7% [100 µM] (active) | -34.7% [100 µM] (active) | -34.3% [100 µM] (active) | -32.2% [100 µM] (active) |  | -44.8% [100 µM] (active) | 1.39% [100 µM] (active) | 2.76% [100 µM] (active) | 23.7% [100 µM] | -6.66% [100 µM] (active) | -3.81% [100 µM] (active) | -47.7% [100 µM] (active) |  | -27.2% [100 µM] (active) | -6.94% [100 µM] (active) | -4.98% [100 µM] (active) | -9.52% [100 µM] (active) | -45.9% [100 µM] (active) | -49.2% [100 µM] (active) |
| CCN(CC)c1ccc2cc(C(Nc3ccc(Cl)cc3)c3nnnn3C(C)(C)C)c(=O)oc2c1 (stereo not given) | 89.5% | 81.4% | 89.6% | 71.8% | 85.7% |  | 81% | 93.5% | 63.5% | 101% | 88.4% | 89.9% | 90.2% |  | 105% | 93.6% | 89.4% | 97.7% |  | 92.4% |
| C[C@H]1[C@H](C)CC[C@]2(C(=O)O)CC[C@]3(C)C(=CC[C@@H]4[C@@]5(C)C/C(=C/c6ccco6)C(=O)C(C)(C)[C@@H]5CC[C@]43C)[C@H]12 | -64% [100 µM] (active) | -68.4% [100 µM] (active) | -56% [100 µM] (active) | -99.5% [100 µM] (active) | -73.4% [100 µM] (active) |  | -56.2% [100 µM] (active) | -26.4% [100 µM] (active) | -10.8% [100 µM] (active) | 31.2% [100 µM] | -19.3% [100 µM] (active) | -19% [100 µM] (active) | -48.8% [100 µM] (active) |  | -17.3% [100 µM] (active) | -59.6% [100 µM] (active) | -13.9% [100 µM] (active) | -58.9% [100 µM] (active) | -74.5% [100 µM] (active) | -97.9% [100 µM] (active) |
| CC(C)=CCC[C@](C)(O)[C@H]1CC[C@]2(C)[C@@H]1CC[C@@H]1[C@@]3(C)CC/C(=N/O)C(C)(C)[C@@H]3CC[C@]12C | -23.2% [100 µM] (active) | 2.6% [100 µM] (active) | -42.4% [100 µM] (active) | -17.7% [100 µM] (active) | -39.1% [100 µM] (active) |  | -15.7% [100 µM] (active) | 23.1% [100 µM] | 2.24% [100 µM] (active) | 12.5% [100 µM] | -2.67% [100 µM] (active) | -69.7% [100 µM] (active) | 2.17% [100 µM] (active) |  | 12.4% [100 µM] | -66.5% [100 µM] (active) | -13% [100 µM] (active) | -10.9% [100 µM] (active) | -42.3% [100 µM] (active) | -72% [100 µM] (active) |
| Cn1cc(-c2noc(C(=O)c3cn(C)c4ncc(Br)cc34)n2)c2ccccc21 | 95.4% | 85.5% | 94.8% | 79.3% | 107% | 89.5% | 75.3% | -49.1% (active) | 105% | 95.6% | 84.6% | 101% | 90.2% | 100% |  | 87.8% | 99.7% | 106% | 106% |  |
| C[C@@H]1C[C@H]2C(=O)O[C@@H](C)[C@H](NC(=O)[C@H](Cc3cc(F)cc(F)c3)NC(=O)Nc3ccc(C4CC4)cc3F)C(=O)N3CCC[C@H]3C(=O)N3CCCC[C@H]3C(=O)N[C@@H](C)C(=O)N2C1 | 16.7% | 26.6% | 15.8% | 8.68% (active) | 38.4% |  | -5.24% (active) | 39.9% | 28.6% | 27.8% | 14% | 11% | -2.59% (active) | 7.8% (active) |  | 28.5% | 18.1% | 14.9% | 5.07% (active) | 11.5% |
| CCOC(=O)c1c[nH]n2c(=S)ncnc12 | 94.8% | 108% | 99.4% | 84.8% | 99.6% |  | 98.5% | 101% |  | 107% | 107% | 104% | 103% | 101% | 103% | 121% | 118% | 99.1% | 99.5% | 99.7% |
| CC1Cc2c(Cl)ncnc2N(C)c2ccccc21 (stereo not given) | -28.2% (active) | 21.7% | 15.8% | 10.4% | 15.1% | 19.3% | -18.4% (active) | 34.2% | 8.61% (active) | 6.5% (active) | 12.2% | 10.7% | 41.8% | 21.5% | 15.8% | 50.5% | 24.6% | 16.6% | 10.6% |  |
| C#C[C@]1(O)CC[C@H]2[C@@H]3CC=C4c5nc(N)sc5CC[C@]4(C)[C@H]3CC[C@@]21C | 58.8% | 53.7% | 82.2% | 90.4% | 80.4% | 54.9% | 36.4% | 77.7% | 36.9% | 23.6% | -7.97% (active) | 85.3% | 88.5% | 63.4% |  | 71.8% | 6.1% (active) | 62.1% | 47.2% |  |
| CCOC(=O)c1cc(C#N)n2ncc3ccccc3c12 | 108% | 94.9% | 95.3% | 84.1% | 91.4% |  | 72.4% | 106% | 89.7% | 98.4% | 105% | 97.7% | 84.7% |  | 107% | 92.4% | 98.3% | 97.7% | 103% | 91.6% |
| CC1=CCc2ccccc21 | 140% | 110% | 88% | 70.8% | 103% | 87.7% | 89.9% | 94.3% | 97% | 98.6% | 95% | 101% | 102% |  | 101% | 88.5% | 98.3% | 98.1% | 106% |  |
